The supplement of paper PMC8728848
Shown is part of a subset that was picked to be rich in the strongest signals.

Key:
Assay in all cases: glycan array binding signal (z-score within array); higher = stronger binding
Conditions in all cases: glycan notation: IUPAC condensed, linker removed
[1] = biological target: Fuc(a1-2)Gal(b1-3)GlcNAc(b1-3)Gal(b1-4)Glc
Procedure, shortened: (§1)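 From the Consortium for Functional Glycomics database, 3228 arrays were curated, keeping only those whose protein sequence was available. Binding is given as a within-array Z-score averaged across arrays sharing a protein sequence and across linkers. Negative Z-scores can be read as non-binding.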

[2] = biological target: Fuc(a1-2)Gal(b1-3)[Fuc(a1-4)]GlcNAc(b1-3)[Gal(b1-4)GlcNAc(b1-6)]Gal(b1-4)Glc
Procedure, shortened: as §1

[3] = biological target: Fuc(a1-2)Gal(b1-4)GlcNAc(b1-3)Gal(b1-4)GlcNAc(b1-3)Gal(b1-4)GlcNAc
Procedure, shortened: as §1

[4] = biological target: Fuc(a1-2)[Gal(a1-3)]Gal(b1-3)GlcNAc(b1-2)Man(a1-3)[Fuc(a1-2)[Gal(a1-3)]Gal(b1-3)GlcNAc(b1-2)Man(a1-6)]Man(b1-4)GlcNAc(b1-4)GlcNAc
Procedure, shortened: as §1

[5] = biological target: Fuc(a1-2)[Gal(a1-3)]Gal(b1-4)GlcNAc(b1-2)Man(a1-3)[Fuc(a1-2)[Gal(a1-3)]Gal(b1-4)GlcNAc(b1-2)Man(a1-6)]Man(b1-4)GlcNAc(b1-4)GlcNAc
Procedure, shortened: as §1

[6] = biological target: Fuc(a1-2)[GalNAc(a1-3)]Gal(b1-4)GlcNAc
Procedure, shortened: as §1

[7] = biological target: Fuc(a1-2)[GalNAc(a1-3)]Gal(b1-4)GlcNAc(b1-2)Man(a1-3)[Fuc(a1-2)[GalNAc(a1-3)]Gal(b1-4)GlcNAc(b1-2)Man(a1-6)]Man(b1-4)GlcNAc(b1-4)GlcNAc
Procedure, shortened: as §1

[8] = biological target: Fuc(a1-2)[GalNAc(a1-3)]Gal(b1-4)GlcNAc(b1-3)Gal(b1-4)GlcNAc(b1-3)Gal(b1-4)GlcNAc
Procedure, shortened: as §1

[9] = biological target: Fuc(a1-2)[GalNAc(b1-3)]Gal
Procedure, shortened: as §1

[10] = biological target: Fuc(a1-3)[Gal(b1-4)]GlcNAc6S
Procedure, shortened: as §1

[11] = biological target: Gal(a1-3)Gal(b1-4)GlcNAc(b1-3)GalNAc
Procedure, shortened: as §1

[12] = biological target: Gal(a1-3)[Gal(a1-4)]Gal(b1-4)GlcNAc
Procedure, shortened: as §1

[13] = biological target: Gal(a1-4)Gal(b1-3)GlcNAc(b1-2)Man(a1-3)[Gal(a1-4)Gal(b1-3)GlcNAc(b1-2)Man(a1-6)]Man(b1-4)GlcNAc(b1-4)GlcNAc
Procedure, shortened: as §1

[14] = biological target: Gal(b1-3)Gal(b1-4)GlcNAc(b1-2)Man(a1-3)[Gal(b1-3)Gal(b1-4)GlcNAc(b1-2)Man(a1-6)]Man(b1-4)GlcNAc(b1-4)GlcNAc
Procedure, shortened: as §1

[15] = biological target: Gal(b1-3)GalNAc(a1-3)[Fuc(a1-2)]Gal(b1-4)GlcNAc
Procedure, shortened: as §1

[16] = biological target: Gal(b1-3)[Neu5Ac(b2-6)]GalNAc
Procedure, shortened: as §1

[17] = biological target: Gal(b1-4)GlcNAc(b1-2)[Gal(b1-4)GlcNAc(b1-4)]Man(a1-3)[Gal(b1-4)GlcNAc(b1-2)[Gal(b1-4)GlcNAc(b1-6)]Man(a1-6)]Man(b1-4)GlcNAc(b1-4)GlcNAc
Procedure, shortened: as §1

[18] = biological target: Gal(b1-4)GlcNAc(b1-3)Gal(b1-3)GlcNAc
Procedure, shortened: as §1

[19] = biological target: Gal(b1-4)GlcNAc(b1-3)Gal(b1-4)GlcNAc(b1-3)Gal(b1-4)GlcNAc
Procedure, shortened: as §1

[20] = biological target: Gal(b1-4)GlcNAc(b1-3)[GlcNAc(b1-6)]Gal(b1-4)GlcNAc
Procedure, shortened: as §1

[21] = biological target: Gal3S(b1-4)[Fuc(a1-3)]Glc
Procedure, shortened: as §1

Gal6S(b1-4)Glc = biological target: Gal6S(b1-4)Glc
Procedure, shortened: as §1

[22] = biological target: GalNAc(b1-3)Gal(a1-6)Gal(b1-4)Glc
Procedure, shortened: as §1

[23] = biological target: GlcNAc(a1-6)Gal(b1-4)GlcNAc
Procedure, shortened: as §1

[24] = biological target: GlcNAc(b1-4)GlcNAc(b1-4)GlcNAc(b1-4)GlcNAc(b1-4)GlcNAc
Procedure, shortened: as §1

[25] = biological target: GlcNAc(b1-6)Gal(b1-4)GlcNAc
Procedure, shortened: as §1

GlcNAc(b1-6)GalNAc = biological target: GlcNAc(b1-6)GalNAc
Procedure, shortened: as §1

Kdn(a2-3)Gal(b1-4)Glc = biological target: Kdn(a2-3)Gal(b1-4)Glc
Procedure, shortened: as §1

Kdn(a2-3)Gal(b1-4)GlcNAc = biological target: Kdn(a2-3)Gal(b1-4)GlcNAc
Procedure, shortened: as §1

[26] = biological target: Man(a1-2)Man(a1-6)[Man(a1-3)]Man(a1-6)[Man(a1-2)Man(a1-2)Man(a1-3)]Man
Procedure, shortened: as §1

[27] = biological target: Neu5Ac(a2-3)Gal(b1-3)GlcNAc(b1-3)GalNAc
Procedure, shortened: as §1

[28] = biological target: Neu5Ac(a2-3)Gal(b1-4)GlcNAc(b1-3)Gal(b1-4)GlcNAc(b1-3)Gal(b1-4)GlcNAc
Procedure, shortened: as §1

[29] = biological target: Neu5Ac(a2-3)Gal(b1-4)[Fuc(a1-3)]GlcNAc
Procedure, shortened: as §1

[30] = biological target: Neu5Ac(a2-3)Gal6S(b1-4)GlcNAc
Procedure, shortened: as §1

[31] = biological target: Neu5Ac(a2-6)Gal(b1-4)GlcNAc(b1-2)Man(a1-6)[Gal(b1-4)GlcNAc(b1-2)Man(a1-3)]Man(b1-4)GlcNAc(b1-4)GlcNAc
Procedure, shortened: as §1

[32] = biological target: Neu5Ac(a2-6)Gal(b1-4)GlcNAc(b1-3)Gal(b1-4)[Fuc(a1-3)]GlcNAc(b1-3)Gal(b1-4)[Fuc(a1-3)]GlcNAc
Procedure, shortened: as §1

Neu5Gc(a2-6)GalNAc = biological target: Neu5Gc(a2-6)GalNAc
Procedure, shortened: as §1

B1: Gal 3 (Homo sapiens), P17931 (protein)
chain: MADNFSLHDALSGSGNPNPQGWPGAWGNQPAGAGGYPGASYPGAYPGQAPPGAYPGQAPPGAYHGAPGAYPGAPAPGVYPGPPSGPGAYPSSGQPSAPGAYPATGPYGAPAGPLIVPYNLPLPGGVVPRMLITILGTVKPNANILDFQRGNDVAFHFNPRFNENNRRVIVCNTKLDNNWGREERQSVFPFESGKPFKIQVLVEPDHFKVAVNDAHLLQYNHRVKKLNEISKLGISGDIDLTSASYTMI
- glycan array binding signal (z-score) [1]: 1.9
- glycan array binding signal (z-score) [2]: -0.331
- glycan array binding signal (z-score) [3]: 3.62
- glycan array binding signal (z-score) [4]: 3.84
- glycan array binding signal (z-score) [5]: 5.09
- glycan array binding signal (z-score) [6]: 2.16
- glycan array binding signal (z-score) [7]: 4.33
- glycan array binding signal (z-score) [8]: 4.1
- glycan array binding signal (z-score) [9]: -0.382
- glycan array binding signal (z-score) [10]: -0.391
- glycan array binding signal (z-score) [11]: 0.949
- glycan array binding signal (z-score) [12]: -0.388
- glycan array binding signal (z-score) [13]: -0.389
- glycan array binding signal (z-score) [14]: 4.28
- glycan array binding signal (z-score) [15]: 2.57
- glycan array binding signal (z-score) [16]: -0.386
- glycan array binding signal (z-score) [17]: 2.3
- glycan array binding signal (z-score) [18]: 2.35
- glycan array binding signal (z-score) [19]: 4.37
- glycan array binding signal (z-score) [20]: -0.307
- glycan array binding signal (z-score) [21]: -0.39
- glycan array binding signal (z-score) (Gal6S(b1-4)Glc): -0.376
- glycan array binding signal (z-score) [22]: -0.388
- glycan array binding signal (z-score) [23]: -0.392
- glycan array binding signal (z-score) [24]: -0.379
- glycan array binding signal (z-score) [25]: -0.389
- glycan array binding signal (z-score) (GlcNAc(b1-6)GalNAc): -0.391
- glycan array binding signal (z-score) (Kdn(a2-3)Gal(b1-4)Glc): -0.391
- glycan array binding signal (z-score) (Kdn(a2-3)Gal(b1-4)GlcNAc): -0.386
- glycan array binding signal (z-score) [26]: -0.379
- glycan array binding signal (z-score) [27]: -0.375
- glycan array binding signal (z-score) [28]: 3.82
- glycan array binding signal (z-score) [29]: -0.39
- glycan array binding signal (z-score) [30]: -0.387
- glycan array binding signal (z-score) [31]: -0.391
- glycan array binding signal (z-score) [32]: -0.386
- glycan array binding signal (z-score) (Neu5Gc(a2-6)GalNAc): -0.392
